# Measured values taken from PubChem BioAssay (NCATS).
# Unmarked numbers belong to inactive results. Inconclusive results are not listed. Active and inactive are the calls of the source. Unless noted, calls come from the whole dose curve; as a rule, active = well fitted curve in either direction with a large enough effect (not every such curve was filed as active); inconclusive = small, poorly fitted or top-dose-only effect, or another doubt; inactive = flat fitted curve, though single readings scatter.
# What was measured:
# [1] = AP1 Signaling Pathway (AID 357); conditions: ME-180 AP-1-bla reporter, EGF-induced, beta-lactamase ratio, 5 h; at 17.2 µM (top of the series) unless noted;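 note: ME-180 reporter cells stimulated with EGF at its EC50 level; % is set by controls: 0 for no effect and ±100 for the full control effect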
# Method in brief: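 Cells are seeded overnight, exposed to compound titrations and an EC50 level of EGF for 5 hours at 37 °C, then loaded with CCF4 dye for 2.5 hours. Beta-lactamase activity under the AP-1 element is read as a blue/green ratio.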
# [2] = Stat Signaling Pathway (AID 446); conditions: ME-180 SIE beta-lactamase reporter, IL-6 stimulated, 5 h; at 17.2 µM (top of the series) unless noted;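 note: ME-180 cervical cancer cells given 40 pM IL-6 alongside compound; SIE-controlled beta-lactamase reporter measured as 460/530 nm FRET emission ratio; % is set by controls: 0 for no effect and ±100 for the full control effect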
# Method in brief: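 Overnight-plated ME-180 cells bearing a STAT Inducible Element beta-lactamase reporter; 5 h co-exposure to compound and 40 pM IL-6; values normalized to 300 pM IL-6 and 125 nM JAK inhibitor controls.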
# [3] = biological target: Glucocorticoid receptor (Homo sapiens) (UniProt P04150); test: GR-GFP Redistribution (AID 450;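 active = compounds whose dose series gives a full or clear partial fitted curve of increased nuclear translocation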; note: potency is the fitted concentration of half-maximal effect)
# Chain of Glucocorticoid receptor (Homo sapiens) (P04150 whole entry, looked up, the tested form may be a part): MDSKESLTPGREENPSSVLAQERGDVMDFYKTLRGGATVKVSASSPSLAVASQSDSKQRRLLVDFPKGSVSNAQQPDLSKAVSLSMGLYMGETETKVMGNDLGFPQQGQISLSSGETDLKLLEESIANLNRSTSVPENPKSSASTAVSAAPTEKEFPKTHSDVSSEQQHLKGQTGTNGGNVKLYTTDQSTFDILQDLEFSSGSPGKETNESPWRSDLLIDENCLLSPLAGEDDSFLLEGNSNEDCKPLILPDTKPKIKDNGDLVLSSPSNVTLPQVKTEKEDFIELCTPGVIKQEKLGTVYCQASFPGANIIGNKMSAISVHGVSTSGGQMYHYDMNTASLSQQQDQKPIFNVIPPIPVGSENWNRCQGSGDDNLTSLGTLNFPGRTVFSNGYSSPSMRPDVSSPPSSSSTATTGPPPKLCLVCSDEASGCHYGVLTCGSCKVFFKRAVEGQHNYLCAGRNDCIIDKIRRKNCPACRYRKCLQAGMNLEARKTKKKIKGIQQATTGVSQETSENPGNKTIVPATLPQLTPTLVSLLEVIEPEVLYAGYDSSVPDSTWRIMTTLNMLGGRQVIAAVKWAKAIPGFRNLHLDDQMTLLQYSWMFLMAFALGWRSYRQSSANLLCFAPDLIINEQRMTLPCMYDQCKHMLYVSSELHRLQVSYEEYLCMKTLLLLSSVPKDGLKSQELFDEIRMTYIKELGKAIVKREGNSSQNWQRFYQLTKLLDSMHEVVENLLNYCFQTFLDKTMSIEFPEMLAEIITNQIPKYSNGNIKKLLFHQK
# [4] = biological target: Glucocorticoid receptor (Homo sapiens) (UniProt P04150); test: GR-EFC Redistribution (AID 451; calls by dose curve; note: potency is the fitted concentration of half-maximal effect); conditions: CHO-K1 GR-EFC translocation, beta-gal luminescence, 2 h
# Method in brief: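 CHO-K1 cells stably expressing nuclear-localized β-gal enzyme acceptor and GR fused C-terminally to the enzyme donor fragment; ligand-driven nuclear translocation restores β-gal by complementation. Compounds titrated up to 46 uM final, 2 h at 37 °C; luminescence read.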
# [5] = biological target: Mitogen-activated protein kinase 10 (Mus musculus) (UniProt Q61831); test: JNK3 AlphaScreen Assay (AID 530);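 note: kinase came from lysate of stimulated human HepG2 cells; signal reports phosphorylation of biotinylated GST-cJun 1-79 at Ser73 with 10 µM ATP; % is set by controls: 0 for no effect and ±100 for the full control effect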
# Method in brief: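 Biotinylated GST-cJun(1-79) served as substrate for JNK3 in HepG2 lysates stimulated with IL-1beta and TNF-alpha. ATP was 10 uM final, pH 7.6. Ser73 phosphorylation was quantified by AlphaScreen (680 nm excitation).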
# [6] = biological target: 3',5'-cyclic-AMP phosphodiesterase 4B (Homo sapiens) (UniProt Q07343); test: qHTS Assay for Inhibitors of PDE-IV (AID 607; active = well fitted activation curve with a large enough effect in the main read-out, with a control signal flat, not every such curve was filed as active; note: % of control where 0% means no effect)
# Chain of 3',5'-cyclic-AMP phosphodiesterase 4B (Homo sapiens) (Q07343 whole entry, looked up): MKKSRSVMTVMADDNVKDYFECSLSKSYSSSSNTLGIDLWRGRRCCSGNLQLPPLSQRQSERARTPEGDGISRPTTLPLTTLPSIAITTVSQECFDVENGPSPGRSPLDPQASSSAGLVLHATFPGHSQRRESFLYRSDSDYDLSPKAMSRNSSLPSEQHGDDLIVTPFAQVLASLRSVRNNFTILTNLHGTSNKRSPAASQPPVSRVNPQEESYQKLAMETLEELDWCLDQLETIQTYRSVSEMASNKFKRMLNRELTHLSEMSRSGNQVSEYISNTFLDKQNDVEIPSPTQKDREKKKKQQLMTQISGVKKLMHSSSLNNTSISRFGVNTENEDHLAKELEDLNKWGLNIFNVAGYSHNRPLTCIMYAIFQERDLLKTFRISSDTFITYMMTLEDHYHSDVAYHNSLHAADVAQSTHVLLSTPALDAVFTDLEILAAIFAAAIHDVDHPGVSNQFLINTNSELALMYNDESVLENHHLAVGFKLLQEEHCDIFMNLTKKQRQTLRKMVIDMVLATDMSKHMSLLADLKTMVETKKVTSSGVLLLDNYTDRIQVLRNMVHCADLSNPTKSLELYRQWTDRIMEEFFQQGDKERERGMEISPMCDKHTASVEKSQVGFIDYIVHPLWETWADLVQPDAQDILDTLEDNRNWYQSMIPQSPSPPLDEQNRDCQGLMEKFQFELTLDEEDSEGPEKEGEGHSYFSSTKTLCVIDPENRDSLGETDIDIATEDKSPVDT
# Method in brief: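 Live HEK293 cells with a modified cyclic nucleotide-gated (CNG) channel report intracellular cAMP via membrane-potential dye fluorescence (ex 535/em 590 nm). Endogenous PDE-IV was targeted. Compounds were tested at up to 22.9 uM final; RO 20-1724 100 uM served as control.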
# [7] = qHTS Assay for Identification of Small Molecule Agonists for Hypoxia Response Element Signaling Pathway (AID 914; active = well fitted activation curve with a large enough effect in the signal ratio, with a control signal flat, not every such curve was filed as active; the % refers to the signal ratio; note: % of control where 0% means no effect); conditions: ME-180 (cervical carcinoma) HRE-bla reporter, beta-lactamase ratio, CoCl2, 17 h; activation: hits give high values
# Method in brief: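 A beta-lactamase reporter under hypoxia response element control in ME-180 cells served as the system. Compound titrations plus EC50 CoCl2 ran 17 h at 37 degrees Celsius; AC50 values were fitted from %Activity.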
smiles,measurement,setting,value
Cc1cccc(OCC(=O)N2CCC(N3CCCCCC3)CC2)c1,"activity change, negative = inhibition",[1],4.73%
same,"activity, negative = inhibition",[2],5.82%
same,Potency,[3],> 20.6 µM
CCN(CC)CCNc1nc(-c2ccco2)c2c(c1C#N)CC(C)(C)OC2,"activity change, negative = inhibition",[1],12.8%
same,"activity, negative = inhibition",[2],14.7%
same,Potency,[3],> 20.6 µM
CCCCCCn1c(SCCN2CCOCC2)nc2c1c(=O)[nH]c(=O)n2C,"activity change, negative = inhibition",[1],-17.8%
same,"activity, negative = inhibition",[2],-0.329%
same,Potency,[3],> 20.6 µM
COc1cccc(C(=O)OC2CCCN(C)C2)c1 (stereo not given),"activity change, negative = inhibition",[1],-4.26%
same,"activity, negative = inhibition",[2],4.49%
same,Potency,[3],> 20.6 µM
COc1cccc(C(=O)c2sc(NC(C)C)nc2N)c1,"activity change, negative = inhibition",[1],-116% (active)
same,"activity, negative = inhibition",[2],-103% (active)
same,Potency,[3],> 20.6 µM
CC1CCc2cc(F)cc3c(O)c(C(=O)NCc4ccco4)c(=O)n1c23 (stereo not given),"activity change, negative = inhibition",[1],-28.9%
same,"activity, negative = inhibition",[2],-2.44%
same,Potency,[3],> 20.6 µM
COC(=O)c1ccc(C2C(C(=O)c3cc4ccccc4o3)=C(O)C(=O)N2CCCN(C)C)cc1 (stereo not given),"activity change, negative = inhibition",[1],-0.991%
same,"activity, negative = inhibition",[2],-11.4%
same,Potency,[3],> 20.6 µM
CC(=O)O[C@H]1C(=O)[C@]2(C)[C@H]([C@H](OC(=O)c3ccccc3)[C@]3(O)C[C@H](OC(=O)[C@H](O)[C@@H](NC(=O)c4ccccc4)c4ccccc4)C(C)=C1C3(C)C)[C@]1(OC(C)=O)CO[C@@H]1C[C@@H]2O,"activity change, negative = inhibition",[1],-5.19%
same,"activity, negative = inhibition",[2],-2.52%
same,Potency,[3],> 20.6 µM
CCSc1nnc(NC(=O)C(C(F)(F)F)C(F)(F)F)s1,"activity change, negative = inhibition",[1],-16.3%
same,"activity, negative = inhibition",[2],-21.8%
same,Potency,[3],> 20.6 µM
COc1ccc(CSc2nnc3n(C)c(=O)c4c5c(sc4n23)CCCC5)cc1,"activity change, negative = inhibition",[1],-2.6%
same,"activity, negative = inhibition",[2],0.924%
same,Potency,[3],> 20.6 µM
CN=C(c1ccco1)n1c(=S)nc(-c2ccco2)n(C)c1=S,"activity change, negative = inhibition",[1],10.9%
same,"activity, negative = inhibition",[2],15.6%
same,Potency,[3],> 20.6 µM
Cc1nc(N2CCN(C(=O)c3ccc(Cl)cc3)CC2)c(C#N)c2c1COC(C)(C)C2,"activity change, negative = inhibition",[1],-10%
same,"activity, negative = inhibition",[2],-17.4%
same,Potency,[3],> 20.6 µM
COc1ccc(/C(O)=C2\C(=O)C(=O)N(c3cc(C)on3)C2c2ccccc2OC)cc1C (stereo not given),"activity change, negative = inhibition",[1],-17.1%
same,"activity, negative = inhibition",[2],-23.5%
same,Potency,[3],> 20.6 µM
CC(NC(=O)OC(C)(C)C)C(=O)Oc1ccc2ccc(=O)oc2c1 (stereo not given),"activity change, negative = inhibition",[1],24.1%
same,"activity, negative = inhibition",[2],10.7%
same,Potency,[3],> 20.6 µM
CC(C)Cc1nc(N2CCCCC2)c(C#N)c2c1CCC2,"activity change, negative = inhibition",[1],28.8%
same,"activity, negative = inhibition",[2],9.01%
same,Potency,[3],> 20.6 µM
CCOC(=O)c1c(NC(=O)CCN2CCOCC2)sc2c1CC(C)(C)OC2,"activity change, negative = inhibition",[1],-21.7%
same,"activity, negative = inhibition",[2],-5.77%
same,Potency,[3],> 20.6 µM
COc1ccc(/C=N/n2cncn2)cc1CSc1ccccn1,"activity change, negative = inhibition",[1],-9.09%
same,"activity, negative = inhibition",[2],10.6%
same,Potency,[3],> 20.6 µM
COc1ccc(C2C(C#N)=C(SC)NC3=C2C(=O)CC(C)(C)C3)cc1 (stereo not given),"activity change, negative = inhibition",[1],-6.47%
same,"activity, negative = inhibition",[2],-6.08%
same,Potency,[3],> 20.6 µM
CC1(C)Cc2c(C#N)c(SCC(=O)c3ccccc3)nc(N3CCCC3)c2CO1,"activity change, negative = inhibition",[1],24.5%
same,"activity, negative = inhibition",[2],6.65%
same,Potency,[3],> 20.6 µM
CCCOc1ccc(C(C)=O)cc1CSCCC#N,"activity change, negative = inhibition",[1],-12.7%
same,"activity, negative = inhibition",[2],85.5%
same,Potency,[3],> 20.6 µM
C=CCSc1nnc2n(CCc3ccccc3)c(=O)c3c4c(sc3n12)COC(C)(C)C4,"activity change, negative = inhibition",[1],-23.5%
same,"activity, negative = inhibition",[2],-18.1%
same,Potency,[3],> 20.6 µM
CC1(C)CC(=O)C(C=NCCN2CCN(CCc3ccccc3)CC2)=C(O)C1,"activity change, negative = inhibition",[1],2.91%
same,"activity, negative = inhibition",[2],-3.07%
same,Potency,[3],> 20.6 µM
CCCCOC(=O)C(C)c1c(C)[nH]c(=S)[nH]c1=O (stereo not given),"activity change, negative = inhibition",[1],7.17%
same,"activity, negative = inhibition",[2],-3.5%
same,Potency,[3],> 20.6 µM
COc1ccc(OCC(O)CN2C(=O)NC(C)(C)C2=O)cc1 (stereo not given),"activity change, negative = inhibition",[1],-11.2%
same,"activity, negative = inhibition",[2],9.74%
same,Potency,[3],> 20.6 µM
Cc1cc(Nc2ccc3ccccc3c2)n2ncnc2n1,"activity change, negative = inhibition",[1],16.7%
same,"activity, negative = inhibition",[2],-6.76%
same,Potency,[3],> 20.6 µM
C[N+](C)(C)[C@@H](C1=CCCC1=O)c1ccccc1,"activity change, negative = inhibition",[1],3.55% [at 7.69 µM]
same,"activity, negative = inhibition",[2],-12.6% [at 7.69 µM]
same,Potency,[3],> 46 µM
same,Potency,[4],> 9.22 µM
same,"activity change, negative = inhibition",[5],5.46% [at 11.4 µM]
same,Potency,[6],inactive
same,activation,[7],-1.62%
COc1ccccc1NC(=O)C1=C(C)NC(SCC(=O)c2ccc(C)cc2)=C(C#N)C1c1ccco1 (stereo not given),"activity change, negative = inhibition",[1],-8.91%
same,"activity, negative = inhibition",[2],-6.63%
same,Potency,[3],> 20.6 µM
